Laboratory results as given in ChEMBL document CHEMBL3988442, “University of Dundee, Small-Polar-MMV Screening Library” (2021).
For some of these results: Measured potencies and affinities stand elsewhere.

Key:
Parameters in all cases: scale not given: direction of the effect not stated beside the values
[1] = target: Protein translocase subunit SecA (Escherichia coli (strain K12)) (UniProt P10408); test: Assay to Identify E. coli SecA ATPase Inhibitors; assay type: functional; details: 30 µM
[2] = target: T1, Ubiquitin-activating enzyme e1, putative (Leishmania donovani (strain BPK282A1)) (UniProt E9BSI1); test: Leishmania donovani Ubiquitin Activating Enzyme (LdE1); assay type: functional; details: 30 µM
T1 sequence (whole entry): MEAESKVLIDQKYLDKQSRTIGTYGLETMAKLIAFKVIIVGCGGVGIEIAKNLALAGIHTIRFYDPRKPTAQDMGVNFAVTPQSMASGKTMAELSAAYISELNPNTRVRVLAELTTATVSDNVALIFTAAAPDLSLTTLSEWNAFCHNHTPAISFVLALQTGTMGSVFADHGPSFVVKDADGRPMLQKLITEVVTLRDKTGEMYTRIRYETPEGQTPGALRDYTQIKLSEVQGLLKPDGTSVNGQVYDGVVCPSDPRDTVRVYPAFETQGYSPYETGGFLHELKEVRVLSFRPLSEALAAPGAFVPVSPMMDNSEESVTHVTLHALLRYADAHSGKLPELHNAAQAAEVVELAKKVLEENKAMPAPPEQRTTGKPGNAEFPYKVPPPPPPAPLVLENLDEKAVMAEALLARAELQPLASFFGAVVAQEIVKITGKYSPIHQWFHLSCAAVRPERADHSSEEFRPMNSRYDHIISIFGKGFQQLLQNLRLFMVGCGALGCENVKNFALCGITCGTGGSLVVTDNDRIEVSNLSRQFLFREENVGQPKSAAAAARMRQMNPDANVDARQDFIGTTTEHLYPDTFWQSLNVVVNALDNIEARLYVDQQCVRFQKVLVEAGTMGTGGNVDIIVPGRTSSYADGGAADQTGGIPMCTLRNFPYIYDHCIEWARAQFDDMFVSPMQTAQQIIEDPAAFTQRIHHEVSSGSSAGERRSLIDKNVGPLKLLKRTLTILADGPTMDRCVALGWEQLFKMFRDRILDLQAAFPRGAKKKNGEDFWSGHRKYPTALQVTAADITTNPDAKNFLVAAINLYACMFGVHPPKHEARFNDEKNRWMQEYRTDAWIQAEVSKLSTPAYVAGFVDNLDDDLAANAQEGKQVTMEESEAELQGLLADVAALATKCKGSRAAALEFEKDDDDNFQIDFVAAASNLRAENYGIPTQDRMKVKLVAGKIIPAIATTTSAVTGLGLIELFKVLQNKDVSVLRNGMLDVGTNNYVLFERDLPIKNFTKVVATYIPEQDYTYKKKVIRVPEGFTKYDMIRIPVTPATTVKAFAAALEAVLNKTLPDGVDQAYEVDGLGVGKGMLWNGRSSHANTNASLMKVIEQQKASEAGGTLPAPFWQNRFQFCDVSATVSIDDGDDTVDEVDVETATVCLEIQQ

[3] = target: AMP-activated protein kinase, AMPK (Homo sapiens) (UniProt P54646+O43741+P54619+Q9UGJ0+Q9Y478+Q13131+Q9UGI9); test: AMP-dependent Kinase enzyme assay. An in vitro enzyme assay that detects ADP turnover that is directly proportional to AMPK activity. This uses naive AMPK that is activated during the assay with MK-8722; assay type: functional; details: 30 µM
[4] = target: Sialic acid-binding Ig-like lectin 9 (Homo sapiens) (UniProt Q9Y336); test: Hs-Siglec9 ALPHAscreen SOP 20170721; details: 10 µM
Trypanosoma cruzi = test: Trypanosoma cruzi phosphomannomutase and mannose-1-phosphate guanylyltransferase assay; assay type: functional; details: 10 µM
[5] = target: T2, Arginase-2, mitochondrial (Homo sapiens) (UniProt P78540); test: in vitro enzyme assay to detect the production of urea directly proportional to the activity of Arginase II; assay type: functional; details: 33.3 µM; further: in the data most compounds retested in dose-response had high values
T2 sequence (whole entry): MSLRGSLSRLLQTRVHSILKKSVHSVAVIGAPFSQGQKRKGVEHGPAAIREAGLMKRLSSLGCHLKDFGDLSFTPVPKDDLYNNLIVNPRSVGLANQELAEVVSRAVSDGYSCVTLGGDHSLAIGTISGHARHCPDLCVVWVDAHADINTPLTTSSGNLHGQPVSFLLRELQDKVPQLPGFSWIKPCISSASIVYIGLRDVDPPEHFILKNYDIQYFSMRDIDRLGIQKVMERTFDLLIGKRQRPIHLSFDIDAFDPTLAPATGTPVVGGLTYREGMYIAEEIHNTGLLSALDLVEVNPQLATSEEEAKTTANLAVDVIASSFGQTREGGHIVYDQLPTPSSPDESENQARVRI

[6] = target: T3, Proteasome subunit beta (Trypanosoma cruzi) (UniProt O96673); test: Trypanosoma cruzi proteasome chymotrypsin-like activity (TcProtChymo) assay.; further: in the data most compounds retested in dose-response had high values; assay type: functional; details: 9.37 µM
T3 sequence (whole entry): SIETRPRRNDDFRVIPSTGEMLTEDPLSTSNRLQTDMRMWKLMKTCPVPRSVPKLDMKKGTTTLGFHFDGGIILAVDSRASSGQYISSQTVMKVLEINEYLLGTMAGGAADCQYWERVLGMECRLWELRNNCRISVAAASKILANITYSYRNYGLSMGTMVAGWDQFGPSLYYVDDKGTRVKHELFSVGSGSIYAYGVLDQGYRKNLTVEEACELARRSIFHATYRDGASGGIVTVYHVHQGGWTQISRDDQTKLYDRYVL

Homo sapiens = species: Homo sapiens; test: To identify inhibition of the IFN signalling (Jak-Stat) pathway via expression of an eGFP reporter gene under the control of an IFN-stimulated response element (ISRE) containing MxA promoter.; assay type: functional; details: 30 µM
[7] = target: T4, Tyrosyl-tRNA synthetase, putative (Trypanosoma cruzi (strain CL Brener)) (UniProt Q4DSP6); test: Trypanosoma cruzi tyrosyl tRNA synthetase (TcYRS) _High Tyrosine SOP; assay type: functional; details: 30 µM; further: in the data most compounds retested in dose-response had high values
T4 sequence (whole entry): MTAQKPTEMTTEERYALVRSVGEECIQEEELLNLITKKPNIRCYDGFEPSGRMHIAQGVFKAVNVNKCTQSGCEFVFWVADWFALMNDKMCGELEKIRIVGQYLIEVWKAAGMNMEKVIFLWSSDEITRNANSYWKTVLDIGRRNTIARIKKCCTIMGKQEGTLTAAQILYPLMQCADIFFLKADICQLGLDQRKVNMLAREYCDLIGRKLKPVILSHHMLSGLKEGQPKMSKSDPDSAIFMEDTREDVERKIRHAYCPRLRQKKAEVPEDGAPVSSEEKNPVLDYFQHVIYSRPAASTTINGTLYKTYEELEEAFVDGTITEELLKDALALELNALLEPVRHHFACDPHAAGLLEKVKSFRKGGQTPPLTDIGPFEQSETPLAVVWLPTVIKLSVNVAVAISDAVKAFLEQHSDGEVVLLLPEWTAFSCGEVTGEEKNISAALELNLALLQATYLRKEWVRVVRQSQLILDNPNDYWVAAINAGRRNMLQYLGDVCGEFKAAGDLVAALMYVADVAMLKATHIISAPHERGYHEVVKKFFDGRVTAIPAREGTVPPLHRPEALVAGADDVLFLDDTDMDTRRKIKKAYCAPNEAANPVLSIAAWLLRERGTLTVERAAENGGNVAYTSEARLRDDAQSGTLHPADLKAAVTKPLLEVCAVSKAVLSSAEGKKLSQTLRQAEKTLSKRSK

[8] = target: T4, Tyrosyl-tRNA synthetase, putative (Trypanosoma cruzi (strain CL Brener)); test: Trypanosoma cruzi tyrosyl tRNA synthetase (TcYRS) SOP; assay type: functional; details: 30 µM
[9] = target: Chromo domain-containing protein 1 (Saccharomyces cerevisiae (strain ATCC 204508 / S288c) (Baker's yeast)) (UniProt P32657); test: ScCHD-1 Enzyme Inhibition Assay; assay type: functional; details: 30 µM; further: in the data most compounds retested in dose-response had high values
Chromo domain-containing protein 1 (Saccharomyces cerevisiae (strain ATCC 204508 / S288c) (Baker's yeast)), sequence (P32657 whole entry, the tested form may be a part): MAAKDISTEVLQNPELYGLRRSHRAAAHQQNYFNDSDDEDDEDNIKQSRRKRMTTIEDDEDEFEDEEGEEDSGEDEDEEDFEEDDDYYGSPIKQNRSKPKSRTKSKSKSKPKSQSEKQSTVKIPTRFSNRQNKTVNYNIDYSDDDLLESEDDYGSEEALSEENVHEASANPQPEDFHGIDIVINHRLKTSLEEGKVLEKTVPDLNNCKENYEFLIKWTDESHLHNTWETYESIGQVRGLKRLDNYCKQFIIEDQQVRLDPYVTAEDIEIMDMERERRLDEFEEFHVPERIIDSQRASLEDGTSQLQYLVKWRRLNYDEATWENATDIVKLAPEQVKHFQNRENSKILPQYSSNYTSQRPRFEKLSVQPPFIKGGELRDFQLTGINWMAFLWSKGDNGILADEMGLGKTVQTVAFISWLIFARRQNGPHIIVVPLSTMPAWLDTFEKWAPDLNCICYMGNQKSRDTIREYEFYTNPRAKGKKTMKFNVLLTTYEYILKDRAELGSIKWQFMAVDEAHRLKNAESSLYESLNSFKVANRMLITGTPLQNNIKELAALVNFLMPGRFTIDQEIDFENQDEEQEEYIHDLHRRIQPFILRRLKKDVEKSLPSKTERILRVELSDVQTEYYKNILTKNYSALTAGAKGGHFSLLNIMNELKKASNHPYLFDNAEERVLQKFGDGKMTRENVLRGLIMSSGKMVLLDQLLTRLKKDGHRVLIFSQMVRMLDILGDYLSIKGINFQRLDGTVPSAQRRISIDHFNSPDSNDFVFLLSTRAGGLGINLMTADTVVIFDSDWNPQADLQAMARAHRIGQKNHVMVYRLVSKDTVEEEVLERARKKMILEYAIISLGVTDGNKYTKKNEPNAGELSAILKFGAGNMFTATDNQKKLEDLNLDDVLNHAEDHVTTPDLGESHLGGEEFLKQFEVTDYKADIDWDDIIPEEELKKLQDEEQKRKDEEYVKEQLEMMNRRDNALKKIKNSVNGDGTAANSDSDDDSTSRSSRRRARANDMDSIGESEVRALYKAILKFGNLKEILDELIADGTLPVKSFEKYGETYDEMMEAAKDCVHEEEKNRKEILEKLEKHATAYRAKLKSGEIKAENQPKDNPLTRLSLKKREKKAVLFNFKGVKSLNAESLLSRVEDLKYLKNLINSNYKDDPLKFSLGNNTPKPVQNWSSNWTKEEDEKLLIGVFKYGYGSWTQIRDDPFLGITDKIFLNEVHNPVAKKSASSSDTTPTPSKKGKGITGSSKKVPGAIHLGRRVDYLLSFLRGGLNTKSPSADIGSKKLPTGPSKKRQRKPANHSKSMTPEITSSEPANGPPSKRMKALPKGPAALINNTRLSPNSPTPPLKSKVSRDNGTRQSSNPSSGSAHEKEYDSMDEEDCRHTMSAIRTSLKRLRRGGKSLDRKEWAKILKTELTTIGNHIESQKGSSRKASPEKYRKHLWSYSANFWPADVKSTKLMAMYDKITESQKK

Protein translocase subunit SecA (Escherichia coli (strain K12)), sequence (P10408 whole entry): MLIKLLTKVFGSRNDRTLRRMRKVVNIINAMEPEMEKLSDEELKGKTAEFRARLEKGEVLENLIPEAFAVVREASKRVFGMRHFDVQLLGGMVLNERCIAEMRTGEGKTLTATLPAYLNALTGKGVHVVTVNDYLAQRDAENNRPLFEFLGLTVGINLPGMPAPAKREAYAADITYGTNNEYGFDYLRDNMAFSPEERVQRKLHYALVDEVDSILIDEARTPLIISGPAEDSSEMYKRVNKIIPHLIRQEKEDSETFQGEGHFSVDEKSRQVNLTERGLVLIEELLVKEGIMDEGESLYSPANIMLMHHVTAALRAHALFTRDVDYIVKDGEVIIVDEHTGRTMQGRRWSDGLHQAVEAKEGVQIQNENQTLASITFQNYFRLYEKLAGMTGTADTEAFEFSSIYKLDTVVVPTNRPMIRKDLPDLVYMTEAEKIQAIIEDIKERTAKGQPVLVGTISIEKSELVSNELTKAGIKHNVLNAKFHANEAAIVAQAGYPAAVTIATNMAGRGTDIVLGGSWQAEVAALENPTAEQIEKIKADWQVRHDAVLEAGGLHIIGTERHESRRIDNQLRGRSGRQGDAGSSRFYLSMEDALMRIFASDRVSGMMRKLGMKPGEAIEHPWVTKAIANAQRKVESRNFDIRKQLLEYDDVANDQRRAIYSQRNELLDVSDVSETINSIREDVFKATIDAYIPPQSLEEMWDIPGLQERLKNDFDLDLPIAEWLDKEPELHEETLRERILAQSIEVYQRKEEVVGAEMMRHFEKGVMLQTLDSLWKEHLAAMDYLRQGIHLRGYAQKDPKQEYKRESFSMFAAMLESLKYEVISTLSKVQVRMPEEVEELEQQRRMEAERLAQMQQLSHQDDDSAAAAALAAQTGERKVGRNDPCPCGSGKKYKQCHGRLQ
Sialic acid-binding Ig-like lectin 9 (Homo sapiens), sequence (Q9Y336 whole entry): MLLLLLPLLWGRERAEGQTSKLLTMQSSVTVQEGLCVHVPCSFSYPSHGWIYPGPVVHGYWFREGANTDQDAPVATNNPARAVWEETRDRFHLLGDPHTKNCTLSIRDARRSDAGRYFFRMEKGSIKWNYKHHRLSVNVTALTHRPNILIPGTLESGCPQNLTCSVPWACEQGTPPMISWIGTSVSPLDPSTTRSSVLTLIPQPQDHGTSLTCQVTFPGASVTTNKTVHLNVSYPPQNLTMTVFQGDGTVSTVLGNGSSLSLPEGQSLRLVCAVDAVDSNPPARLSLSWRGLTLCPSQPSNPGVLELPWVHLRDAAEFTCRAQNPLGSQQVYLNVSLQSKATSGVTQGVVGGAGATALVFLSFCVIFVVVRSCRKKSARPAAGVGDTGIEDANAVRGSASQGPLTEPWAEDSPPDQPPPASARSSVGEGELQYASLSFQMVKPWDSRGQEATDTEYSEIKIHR

| Structure (SMILES) | Percent Effect [1] [%] | Percent Effect [2] [%] | Percent Effect [3] [%] | Percent Effect [4] [%] | Percent Effect (Trypanosoma cruzi) [%] | Percent Effect [5] [%] | Percent Effect [6] [%] | Percent Effect (Homo sapiens) [%] | Percent Effect [7] [%] | Percent Effect [8] [%] | Percent Effect [9] [%] |
| --- | --- | --- | --- | --- | --- | --- | --- | --- | --- | --- | --- |
| CNC(=O)C1(CCCc2ccncc2)CCCN1 (stereo not given) | -0.846 | 12.2 | 14.6 | 0.634 | -2.96 | -2.09 | 12.3 | 1.56 | 7.53 | 22.1 | -10.5 |
| CSc1nccn1-c1cccc(C(=O)NCc2nnc(C)n2C)c1 | -3.63 | 13.2 | -0.262 | 12.6 | 4.01 | 1.08 | 3.98 | 15.6 | 6.4 | 23.5 | -2.71 |
| CC(C)n1cc(C(=O)N2Cc3ccccc3OC3(CCOCC3)C2)cn1 | -4.16 | 9.46 | 5.88 | -5.24 | -8.1 | -9.05 | 14.5 | 28.1 | -3.23 | -1.3 | -13.3 |
| Cc1nn(C)c(C)c1NC(=O)CCn1ncc2c(C)cccc21 | -5.82 | 7.79 | 1.49 | 9.37 | 2.85 | 9.65 | 13.3 | 5.45 | 6.45 | 13.6 | 41.5 |
| CC(C)CN1CCC(NC(=O)c2ccc(F)cc2I)CC1 | -4.38 | 23.6 | -16 | 29.2 | 7.48 | 39.7 | 8.6 | -5.59 | 4.21 | 17.9 | -10.3 |
| CCOCC(O)CN1CCN(C(=O)C2CC2)CC1 (stereo not given) | -3.95 | 16.2 | 86.5 | -5.78 | 1.04 | -8.42 | 2.52 | 10.7 | 9.36 | 16.1 | -7.42 |
| Cc1cccnc1NC(=O)C(C)Cn1nc(C(F)(F)F)cc1C (stereo not given) | -1.64 | -4 | 2.53 | 4.76 | -3.73 | -1.94 | 11.8 | -10.4 | 3.17 | 2.56 | -1.89 |
| Cc1noc(C)c1CN(C)C(=O)c1ccc(NC2CC2)nc1 | -1.87 | 15.8 | -5.49 | 6.74 | 1.59 | 2.88 | 5.84 | -7.41 | 9.36 | 18.5 | -4.25 |
| Cc1ncsc1C(=O)NC1CCN(CC(=O)N(C)c2ccccc2)CC1 | -6.03 | 18.4 | -4.03 | 6.55 | -0.654 | -0.719 | 3.3 | 1.23 | 10.3 | 18.5 | 2.33 |
| Cc1nc(C2CCCN2C(=O)c2cnns2)no1 (stereo not given) | -3.1 | 13.2 | 3.2 | 4.23 | -0.564 | 9.96 | 12.9 | 3.69 | 5.39 | 17.1 | -6.62 |
| CN(C)c1ccc(CC(=O)N[C@@H]2CCNC[C@H]2O)cc1 | -6.67 | 5.41 | -14.5 | 7.45 | 2.05 | 0.744 | -1.46 | -17.6 | 7.53 | 11.1 | -2.77 |
| Cc1ccnc(OCC(=O)N2CCC(C(N)=O)CC2)n1 | -3.87 | 21.9 | 0.564 | 12.6 | 1.37 | 5 | 11.4 | 7.23 | 6.45 | 15 | -7.43 |
| CCS(=O)(=O)N1C[C@H]2CCC[C@@]2(COc2ccccn2)C1 | -2.05 | 12 | -6.57 | 2.8 | -0.393 | -6.16 | 10.5 | 33 | 2.12 | 5.13 | -1.39 |
| COc1cn(-c2ccccc2)nc1C(=O)NCCCN1CCCC(C)C1 (stereo not given) | -5.93 | 0 | 1.22 | 18 | 2.62 | 0.356 | -2.2 | 5.68 | 4.85 | 9.76 | -1.59 |
| O=C(CCc1ccccc1)Nc1ncccc1OC(F)F | -2.62 | 6.94 | -0.321 | -1.86 | -3.4 | -0.883 | 13.5 | -3.51 | 1.05 | 0 | -2.3 |
| O=S(=O)(Nc1cnn(C2CCOCC2)c1)c1ccc(F)c(F)c1 | -2.82 | -2.6 | -3.09 | 9.32 | -5.03 | -8.39 | 8.01 | -0.875 | -1.06 | 3.85 | -2.49 |
| O=C(c1coc(COc2cccc(F)c2)n1)N1CC[C@H](O)[C@@H](O)C1 | -4.21 | 2.7 | 0.202 | 8.13 | 1.93 | 3.33 | 10.2 | 7.51 | 5.82 | 9.76 | -4.67 |
| CCNC(=O)N1CCN(Cc2nc3ccccc3[nH]2)[C@@H]2CS(=O)(=O)C[C@@H]21 | -3.35 | 5.41 | -2.19 | -3.56 | -4.2 | 2.23 | 15.2 | 1.54 | 4.3 | 11.1 | -3.76 |
| CC(=O)c1cccc(OCCCC(=O)NCC2CCCN2C)c1 (stereo not given) | -3.97 | 13.2 | -2.69 | 14.8 | 3.57 | 0 | 11.7 | 6.04 | 10.3 | 21.9 | -9.7 |
| CCN1CCN(CC(O)c2ccc(OC(F)(F)F)cc2)CC1 (stereo not given) | -9.59 | 16.2 | -17.6 | 27.4 | 9.34 | -19.6 | 9.73 | 0.571 | 6.4 | 18.5 | -20.3 |
